Targets with a hit are over-represented here; the source holds about 7,900 in all. About 0.6% of all pairs of compound and target were hits.
Columns and labels:
Experiment in all cases: log2 fold change, soluble protein after heating vs DMSO (PISA); higher = thermal stabilisation; K562 cells, 10 uM, 30 min; active = over 0.2 and 3.5 SD of the protein, either way, in both replicates (recomputed)
[1] = compound: NCC(=O)Nc1ccc(-n2nc(C(F)(F)F)cc2-c2ccc3c(ccc4ccccc43)c2)cc1
Method in brief: (§1)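 Thermal stability values are relative to control samples and come from duplicates. They are expressed as log2 fold changes. For measurement, K562 cells (2×10^6 cells/mL) received 10 μM compound for 30 min, and aliquots were heated for 3 min over 48°C-58°C, pooled, and extracted at 4°C in PBS with 0.5% NP-40. Soluble protein, the supernatant after 21,000xg for 90 min, was quantified by TMTpro 16plex LC-MS/MS with equalised channel sums.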

[2] = compound: NC(=O)c1cnc(N[C@@H]2CCCC[C@@H]2N)nc1Nc1cccc(-n2nccn2)c1
Method in brief: as §1

vorinostat = compound: O=C(CCCCCCC(=O)Nc1ccccc1)NO [vorinostat]
Method in brief: as §1

[3] = compound: NC1(c2ccc(-c3nc4ccn5c(=O)[nH]nc5c4cc3-c3ccccc3)cc2)CCC1
Method in brief: as §1

citarinostat = compound: O=C(CCCCCCNC(=O)c1cnc(N(c2ccccc2)c2ccccc2Cl)nc1)NO [citarinostat]
Method in brief: as §1

silmitasertib = compound: O=C(O)c1ccc2c(c1)nc(Nc1cccc(Cl)c1)c1ccncc12 [silmitasertib]
Method in brief: as §1

[4] = compound: O=C1NC(=O)C(c2cnc3ccccn23)=C1c1cn2c3c(cc(F)cc13)CN(C(=O)N1CCCCC1)CC2
Method in brief: as §1

[5] = compound: c1cc(OCCN2CCCCC2)cc(-c2n[nH]c3ccc(-c4nnc[nH]4)cc23)c1
Method in brief: as §1

[6] = compound: NC(=O)Nc1cc(-c2cccc(F)c2)sc1C(=O)N[C@H]1CCCNC1
Method in brief: as §1

entinostat = compound: Nc1ccccc1NC(=O)c1ccc(CNC(=O)OCc2cccnc2)cc1 [entinostat]
Method in brief: as §1

Measured: log2 fold change

PSMA3 (UniProt G3V4X5)
inactive: [1] -0.055

PUM1 (UniProt Q14671)
inactive: [2] 0.058 | vorinostat -0.037

PIGH (UniProt Q14442)
Chain of UniProt Q14442 (Q14442 whole entry, looked up): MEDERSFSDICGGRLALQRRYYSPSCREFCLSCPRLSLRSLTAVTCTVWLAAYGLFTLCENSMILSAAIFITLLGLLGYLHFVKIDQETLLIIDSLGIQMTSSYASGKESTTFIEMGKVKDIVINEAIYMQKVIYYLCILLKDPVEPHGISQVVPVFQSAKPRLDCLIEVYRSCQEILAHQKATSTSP
inactive: [2] -0.021 | [3] -0.087 | [1] -0.021 | vorinostat 0.18 | citarinostat 0.031 | silmitasertib 0.093 | [4] -0.128 | [5] -0.05

PSD3 (UniProt Q9NYI0)
Chain of UniProt Q9NYI0 (Q9NYI0 whole entry, looked up): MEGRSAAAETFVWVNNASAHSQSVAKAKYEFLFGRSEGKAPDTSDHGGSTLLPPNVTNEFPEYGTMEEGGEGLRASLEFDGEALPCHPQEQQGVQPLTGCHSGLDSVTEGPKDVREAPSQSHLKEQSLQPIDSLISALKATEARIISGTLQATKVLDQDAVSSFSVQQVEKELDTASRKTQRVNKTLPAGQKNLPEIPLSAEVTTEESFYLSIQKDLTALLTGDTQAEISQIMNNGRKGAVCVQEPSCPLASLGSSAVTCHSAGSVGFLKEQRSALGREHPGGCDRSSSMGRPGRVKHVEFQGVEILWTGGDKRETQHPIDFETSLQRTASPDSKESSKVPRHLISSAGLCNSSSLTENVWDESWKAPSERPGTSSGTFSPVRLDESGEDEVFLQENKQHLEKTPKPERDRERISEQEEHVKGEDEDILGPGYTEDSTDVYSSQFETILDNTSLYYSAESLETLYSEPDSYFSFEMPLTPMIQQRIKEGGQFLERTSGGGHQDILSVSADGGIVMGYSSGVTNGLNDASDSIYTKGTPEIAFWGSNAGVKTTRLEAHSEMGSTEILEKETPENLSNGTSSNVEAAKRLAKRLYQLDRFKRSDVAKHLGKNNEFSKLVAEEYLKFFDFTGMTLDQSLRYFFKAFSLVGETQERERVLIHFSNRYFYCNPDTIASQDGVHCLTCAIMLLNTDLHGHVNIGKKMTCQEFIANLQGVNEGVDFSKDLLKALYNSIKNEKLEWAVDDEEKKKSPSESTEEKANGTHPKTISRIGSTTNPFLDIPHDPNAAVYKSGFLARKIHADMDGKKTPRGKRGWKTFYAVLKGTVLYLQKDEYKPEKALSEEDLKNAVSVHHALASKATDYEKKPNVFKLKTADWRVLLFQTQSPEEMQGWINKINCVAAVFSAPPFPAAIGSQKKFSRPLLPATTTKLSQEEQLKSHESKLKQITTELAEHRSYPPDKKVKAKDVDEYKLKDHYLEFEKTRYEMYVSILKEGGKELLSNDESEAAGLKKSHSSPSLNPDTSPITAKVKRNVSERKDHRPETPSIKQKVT
inactive: [3] -0.14 | [1] -0.113 | citarinostat 0.017 | silmitasertib -0.095 | [5] -0.02
active: [2] -0.262

PRR14L (UniProt Q5THK1)
Chain of UniProt Q5THK1 (Q5THK1 whole entry, looked up): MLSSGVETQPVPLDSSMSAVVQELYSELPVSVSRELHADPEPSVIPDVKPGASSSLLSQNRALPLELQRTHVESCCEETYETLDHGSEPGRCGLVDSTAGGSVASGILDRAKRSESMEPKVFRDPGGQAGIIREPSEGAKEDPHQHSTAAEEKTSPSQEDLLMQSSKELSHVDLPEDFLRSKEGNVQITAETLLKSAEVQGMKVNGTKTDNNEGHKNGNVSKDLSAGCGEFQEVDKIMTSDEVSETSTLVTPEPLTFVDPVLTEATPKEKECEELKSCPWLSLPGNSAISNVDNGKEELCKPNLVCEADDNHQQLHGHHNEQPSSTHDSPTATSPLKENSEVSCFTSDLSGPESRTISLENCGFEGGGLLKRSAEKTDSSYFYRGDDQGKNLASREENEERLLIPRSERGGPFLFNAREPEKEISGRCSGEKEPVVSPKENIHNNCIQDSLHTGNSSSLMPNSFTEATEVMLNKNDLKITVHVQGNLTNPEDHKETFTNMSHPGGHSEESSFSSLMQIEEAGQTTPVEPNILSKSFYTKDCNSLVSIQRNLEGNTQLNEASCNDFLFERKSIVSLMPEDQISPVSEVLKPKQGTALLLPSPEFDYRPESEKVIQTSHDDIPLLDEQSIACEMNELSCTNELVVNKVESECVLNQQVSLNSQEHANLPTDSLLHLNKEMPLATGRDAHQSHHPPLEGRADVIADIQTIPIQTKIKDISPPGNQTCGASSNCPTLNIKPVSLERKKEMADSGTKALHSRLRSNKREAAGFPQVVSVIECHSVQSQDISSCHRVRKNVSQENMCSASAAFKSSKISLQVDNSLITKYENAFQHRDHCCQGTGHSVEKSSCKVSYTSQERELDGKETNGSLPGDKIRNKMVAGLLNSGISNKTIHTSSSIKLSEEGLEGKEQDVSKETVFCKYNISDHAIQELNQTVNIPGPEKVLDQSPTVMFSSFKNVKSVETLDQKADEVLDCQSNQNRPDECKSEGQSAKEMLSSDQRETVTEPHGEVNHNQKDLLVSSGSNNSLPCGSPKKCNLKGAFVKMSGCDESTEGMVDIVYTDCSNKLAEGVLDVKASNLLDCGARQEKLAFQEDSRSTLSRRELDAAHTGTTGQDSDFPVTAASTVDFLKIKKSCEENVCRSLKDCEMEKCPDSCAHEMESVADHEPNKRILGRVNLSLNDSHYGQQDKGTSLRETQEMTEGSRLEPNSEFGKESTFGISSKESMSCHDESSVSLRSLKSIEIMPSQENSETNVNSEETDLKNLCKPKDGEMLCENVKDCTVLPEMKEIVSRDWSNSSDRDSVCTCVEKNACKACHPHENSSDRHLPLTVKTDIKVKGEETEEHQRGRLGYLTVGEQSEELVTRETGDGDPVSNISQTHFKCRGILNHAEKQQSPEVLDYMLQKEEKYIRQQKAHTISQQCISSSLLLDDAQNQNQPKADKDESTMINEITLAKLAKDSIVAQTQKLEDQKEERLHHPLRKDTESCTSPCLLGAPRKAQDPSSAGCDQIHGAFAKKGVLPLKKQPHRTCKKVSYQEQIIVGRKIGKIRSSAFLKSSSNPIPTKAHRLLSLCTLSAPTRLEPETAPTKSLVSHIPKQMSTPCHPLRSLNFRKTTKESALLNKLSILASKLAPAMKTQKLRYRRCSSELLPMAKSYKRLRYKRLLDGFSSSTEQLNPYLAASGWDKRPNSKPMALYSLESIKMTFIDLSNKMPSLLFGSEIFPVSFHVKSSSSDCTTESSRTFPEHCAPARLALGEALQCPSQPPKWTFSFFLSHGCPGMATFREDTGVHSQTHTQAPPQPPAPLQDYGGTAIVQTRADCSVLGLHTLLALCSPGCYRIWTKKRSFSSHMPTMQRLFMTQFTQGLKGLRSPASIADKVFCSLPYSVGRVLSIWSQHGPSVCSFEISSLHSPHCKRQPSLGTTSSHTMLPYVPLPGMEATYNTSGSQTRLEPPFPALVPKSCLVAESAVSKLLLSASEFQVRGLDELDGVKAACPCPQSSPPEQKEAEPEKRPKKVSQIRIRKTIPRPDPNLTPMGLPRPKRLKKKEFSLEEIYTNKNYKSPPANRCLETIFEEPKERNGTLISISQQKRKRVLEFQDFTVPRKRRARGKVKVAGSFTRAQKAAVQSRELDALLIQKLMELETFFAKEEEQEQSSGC
inactive: [2] -0.205 | [1] -0.176 | vorinostat -0.009

PUF60 isoform 2 (UniProt Q9UHX1)
Chain of UniProt Q9UHX1 (Q9UHX1 whole entry, looked up): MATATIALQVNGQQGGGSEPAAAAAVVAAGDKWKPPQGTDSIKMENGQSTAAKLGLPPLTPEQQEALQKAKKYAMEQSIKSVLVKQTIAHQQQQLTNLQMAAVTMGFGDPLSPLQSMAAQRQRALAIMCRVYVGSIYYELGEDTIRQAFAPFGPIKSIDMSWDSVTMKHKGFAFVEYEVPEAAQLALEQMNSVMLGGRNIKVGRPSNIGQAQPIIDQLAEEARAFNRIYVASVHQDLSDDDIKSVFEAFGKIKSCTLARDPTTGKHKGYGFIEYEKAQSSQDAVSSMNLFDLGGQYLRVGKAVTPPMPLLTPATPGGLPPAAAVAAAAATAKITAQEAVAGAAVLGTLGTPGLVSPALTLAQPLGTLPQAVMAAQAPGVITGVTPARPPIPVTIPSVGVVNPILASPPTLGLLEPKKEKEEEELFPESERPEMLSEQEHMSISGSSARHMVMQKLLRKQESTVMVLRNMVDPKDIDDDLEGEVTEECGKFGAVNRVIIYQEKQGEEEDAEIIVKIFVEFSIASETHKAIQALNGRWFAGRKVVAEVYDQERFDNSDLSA
inactive: [2] 0.024 | [3] -0.137 | [1] 0.21 | silmitasertib 0.069

PPP2R5C isoform 2 (UniProt Q13362)
Chain of UniProt Q13362 (Q13362 whole entry, looked up): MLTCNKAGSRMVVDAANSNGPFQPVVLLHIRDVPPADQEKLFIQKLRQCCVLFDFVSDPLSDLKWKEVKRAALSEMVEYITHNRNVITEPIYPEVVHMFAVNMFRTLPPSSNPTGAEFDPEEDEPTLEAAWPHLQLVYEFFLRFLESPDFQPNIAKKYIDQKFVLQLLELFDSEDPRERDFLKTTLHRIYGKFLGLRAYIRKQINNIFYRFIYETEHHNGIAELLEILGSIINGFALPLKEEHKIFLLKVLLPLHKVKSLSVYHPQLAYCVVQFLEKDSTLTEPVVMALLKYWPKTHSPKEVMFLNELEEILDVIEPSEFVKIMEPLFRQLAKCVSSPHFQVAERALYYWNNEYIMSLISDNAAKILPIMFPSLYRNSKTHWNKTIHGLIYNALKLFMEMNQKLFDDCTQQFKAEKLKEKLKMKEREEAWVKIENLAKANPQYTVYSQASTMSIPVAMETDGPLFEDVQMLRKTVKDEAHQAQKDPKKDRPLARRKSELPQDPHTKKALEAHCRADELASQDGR
inactive: [3] -0.183 | citarinostat 0.069 | silmitasertib -0.064 | [5] 0.105

PCBP2 (UniProt F8VZX2)
inactive: [3] 0.158 | silmitasertib 0.193

PIK3CD (UniProt O00329)
inactive: [6] 0.086 | [2] 0.014 | [1] -0.047 | entinostat -0.008 | citarinostat -0.285 | [4] -0.092 | [5] 0.143

PTP4A3 (UniProt O75365)
Chain of UniProt O75365 (O75365 whole entry, looked up): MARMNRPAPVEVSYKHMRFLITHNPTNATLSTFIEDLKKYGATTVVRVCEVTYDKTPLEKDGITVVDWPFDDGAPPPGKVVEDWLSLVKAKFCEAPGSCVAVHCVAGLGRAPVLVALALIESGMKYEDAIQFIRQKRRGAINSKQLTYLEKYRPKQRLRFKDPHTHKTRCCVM
inactive: [1] -0.105

PSMC1 (UniProt G3V4X1)
inactive: vorinostat 0.168

PSMB9 (UniProt P28065)
Chain of UniProt P28065 (P28065 whole entry, looked up): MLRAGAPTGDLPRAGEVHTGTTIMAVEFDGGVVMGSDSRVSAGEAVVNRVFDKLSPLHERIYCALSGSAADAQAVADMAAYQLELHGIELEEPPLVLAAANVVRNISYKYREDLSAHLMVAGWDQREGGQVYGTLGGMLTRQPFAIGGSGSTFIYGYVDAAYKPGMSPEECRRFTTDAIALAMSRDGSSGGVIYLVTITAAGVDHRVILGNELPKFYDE
inactive: [6] -0.122 | [2] -0.102 | [1] 0.029 | entinostat -0.118 | vorinostat 0.086 | citarinostat -0.028 | [4] -0.061 | [5] 0

PTEN isoform 2 (UniProt P60484)
inactive: vorinostat 0.024 | citarinostat 0.089 | [5] 0.066

PHLDB1 isoform 2 (UniProt Q86UU1)
inactive: [2] 0.112 | [3] -0.057 | [1] -0.186 | vorinostat 0.229 | citarinostat -0.014 | silmitasertib 0.045 | [4] -0.178 | [5] -0.117

PSMD8 (UniProt K7ERW6)
inactive: [1] -0.417

PAN2 (UniProt Q504Q3)
inactive: [1] -0.198 | citarinostat -0.127 | [5] 0.002

PCF11 (UniProt O94913)
inactive: [2] -0.047 | [3] -0.333 | [1] -0.179 | vorinostat -0.04 | citarinostat 0.001 | silmitasertib -0.113 | [5] 0.112

POLB (UniProt P06746)
inactive: [6] -0.103 | entinostat 0.107 | vorinostat -0.106 | citarinostat 0.189 | [4] 0.113 | [5] -0.026

PCNX1 (UniProt Q96RV3)
inactive: [3] 0.042 | [1] -0.043 | citarinostat -0.237 | silmitasertib -0.11 | [4] -0.14 | [5] -0.269

POLR2E (UniProt P19388)
inactive: [2] 0 | [3] -0.021 | [1] -0.02 | vorinostat -0.115 | citarinostat -0.001 | silmitasertib 0.134 | [4] 0.117 | [5] -0.088

Reference: the supplement of paper PMC10849652
